Laboratory results: PubChem BioAssay (NCI)
The panel holds about 83,000 compounds, 20% with a hit somewhere; the sample as a whole holds those more often.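 Growth was measured after 48 h exposure to one concentration of compound in 96-well plates. Values under 10 count as active.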 Unmarked numbers belong to inactive results. Activity calls are given as the source filed them.

Experiments:
Assay in all cases: NCI-60 one-dose screen, 48 h (100 = growth as untreated, 0 = no growth, -100 = all killed)
Conditions in all cases: 10 µM unless noted
T-47D breast = tested on: T-47D breast
BT-549 breast = tested on: BT-549 breast
MDA-MB-435 melanoma = tested on: MDA-MB-435 melanoma
SW-620 colon = tested on: SW-620 colon
MCF7 breast = tested on: MCF7 breast
HCT-116 colon = tested on: HCT-116 colon
HCC-2998 colon = tested on: HCC-2998 colon
KM12 colon = tested on: KM12 colon

Row | SMILES | growth (T-47D breast) | growth (BT-549 breast) | growth (MDA-MB-435 melanoma) | growth (SW-620 colon) | growth (MCF7 breast) | growth (HCT-116 colon) | growth (HCC-2998 colon) | growth (KM12 colon)
1 | COc1ccccc1N1CCN(C2=C(Cl)C(=O)c3ncccc3C2=O)CC1 | 19.3% | 119% | 57.7% | 43.8% | 36.9% | 27.1% | 108% | 90.7%
2 | Cc1ccc(CSC2=C(Cl)CN(c3ccc(Cl)cc3)C2=O)cc1 | 96.5% | 110% | 103% | 108% | 79.1% | 98.5% | 105% | 106%
3 | C/C(=C(/C)C1CC1CCNC1CCC(NC(=O)OC(C)(C)C)CC1)c1ccccc1 (stereo not given) | 45.5% | 85.5% | 52.8% | 60.7% | 15.5% | 33.6% | -55.6% (active) | 73.7%
4 | Cc1cc(Br)ccc1-n1cc(C#N)c(N)c1C(=O)c1ccc(Br)cc1 | 101% | 89.8% | 100% | 117% | 95.2% | 88.6% | 110% | 107%
5 | O=C1CSC(c2cn(-c3ccccc3)nc2-c2ccc(Cl)cc2)N1c1ccccc1 (stereo not given) | 102% | 109% | 103% | 120% | 83.5% | 95.4% | 111% | 102%
6 | Cn1cc(-c2nn3cc(-c4ccncc4)nc3s2)c2cc(Br)ccc21 | 37.5% | 49.5% | 32.4% | 42.3% | 26.2% | 25% | 58.9% | 65.8%
7 | CCC(=C(c1ccc(OCCN2CCCCCC2)cc1)c1ccc(OCCN2CCCCCC2)cc1)c1ccc(Cl)cc1 | 27.1% | 86.2% | -85.8% (active) | -49.2% (active) | -63.7% (active) | -88.9% (active) | -86% (active) | 4.43% (active)
8 | Brc1ccc(-c2cc(-c3ccc4c(c3)OCCO4)n[nH]2)s1 | 22.5% | 62% | -38.1% (active) | 34.7% | 7.62% (active) | 24.7% | 42.1% | 28.2%
9 | CN1CCN(Cc2ccc(NC(=O)c3cncc(C#Cc4cnc5ccc(NCCO)nn45)c3)cc2C(F)(F)F)CC1 | 21.5% | -32.2% (active) | -6.87% (active) | -13.2% (active) | -43.5% (active) | 0.878% (active) | -8.28% (active) | -4.28% (active)
10 | O=C1Nc2ccc(F)cc2/C1=C\C(=O)c1ccc(NS(=O)(=O)c2ccccc2)cc1 | 96.7% | 111% | 92.5% | 43.1% | 22.5% | 56.9% | 116% | 102%
11 | C#C[C@]1(O)CC[C@H]2[C@@H]3CC=C4c5sc(NCc6ccccc6)nc5CC[C@]4(C)[C@H]3CC[C@@]21C | 65.8% | 18.2% | 82.2% | 52.7% | 21.7% | 12.5% | 78.1% | 18.9%
12 | COC(=O)CCSC1=C(C)C(=O)c2ccccc2C1=O | 43.5% | 88.8% | 106% | 96.3% | 73.3% | 91.5% | 111% | 82.7%
13 | Cc1csc(/N=C(N)/N=C(\N)c2cccc(C#N)c2)n1 | 79.7% | 73.1% | -6.51% (active) | 44.4% | 77.7% | 49.7% | 87.7% | 46.4%
14 | Cc1ccc2c(n1)C(=O)C(Cl)=C(Nc1ccc(C#N)cc1)C2=O | 7.98% (active) | 120% | 99.5% | -23.1% (active) | 18.7% | 67.9% | 108% | 102%
15 | COc1ccc2[nH]cc(-c3nc(N)nnc3-c3cn(C)c4ccc(Br)cc34)c2c1 | 29.3% | 39.6% | -8.23% (active) | 20.9% | 12.2% | 18.1% | 58.9% | 23.7%
